Screens as filed in PubChem.
Most compounds without a hit are left out; they make up all but 18% or so of the library.
TDP1 cell noCPT – qHTS for Inhibitors of human tyrosyl-DNA phosphodiesterase 1 (TDP1): qHTS in cells in absence of CPT; 15% of 420,000 active; DT40 Tdp1-/- hTDP1 cells, no CPT, ATP luminescence, 48 h; Potency, µM (highest dose often 46.2 µM), for inactives: at the top dose activity change, negative = growth inhibition, most hits filed as inhibitors; further: potency means the concentration at half of the fitted maximal effect; on the % scale 0 is the no-effect control and ±100 the full control effect; nearly all actives have a fitted effect of over 55% in size
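Compound effects on proliferation are scored in DT40 Tdp1-/-;hTDP1 cells in the absence of CPT. ATP levels (CellTiter-Glo luminescence) are recorded after a ≥48 hr, 37 °C incubation.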
HepG2 tox – HepG2 cytotoxicity, counter-screen for TGF-b inhibitors | AID 588856 | Potency, µM (series often up to 46.1 µM), without a hit: at the top dose activity change, negative = cytotoxicity, usual class: cytotoxic | HepG2 CAGA-GFP viability, ATP luminescence, 18 h | 0.76% of 410,000 active; further: potency means the concentration at half of the fitted maximal effect
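HepG2 CAGA-GFP cells (1000/well, DMEM with 1% FBS) received compound, then TGF-beta at 500 pg/mL final, and were incubated 18 hours at 37 degrees C. Viability was read by CellTiter-Glo luminescence. Media-only wells were set as complete cell-killing and DMSO as no toxicity.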
IL-1B inflam inh – inhibitors of inflammasome signaling (IL-1 beta secretion); THP-1 LPS/ATP IL-1B secretion, AlphaLISA, 16 h; active compounds read low; AID 743279; activity change, % at 57.5 µM; 4.7% of 360,000 active; in the data active means activity change below about -50%; inconclusive means mostly about -30% to -49%; further: on the % scale 0 is the no-effect control and ±100 the full control effect
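Secreted IL-1B measured by AlphaLISA bead assay after 16 h compound exposure of THP-1 cells; compounds (final up to 57.5 uM) added 1 h before LPS (250 ng/mL) and ATP (1.25 mM) stimulation; lower signal means less secretion.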
TGFb inhibitor – inhibitors of TGF-b signaling. 1.2% of 410,000 active. HepG2 CAGA-GFP TGF-b/SMAD3 reporter, GFP fluorescence, 18 h; TGF-beta stimulated, 500 pg/mL final. Potency, µM (highest dose often 46.1 µM), without a hit: top-dose activity, negative = inhibition, hits mostly inhibitors; further: potency means the concentration at half of the fitted maximal effect; on the % scale 0 is the no-effect control and ±100 the full control effect; nearly all actives have a fitted effect of over 65% in size
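Smad-responsive CAGA-GFP expression was quantified in HEPG2 cells exposed to compounds and 500 pg/mL final TGF-beta for 18 h at 37 degrees C; unstimulated wells defined full inhibition.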
TDP1 inh – blocks human tyrosyl-DNA phosphodiesterase 1; Potency, µM (doses to about 130 µM), for inactives: top-dose activity change, negative = inhibition, most hits filed as inhibitors; Q9NUW8; recombinant TDP1, AlphaScreen DNA substrate cleavage; 0.28% of 350,000 active; further: potency means the concentration at half of the fitted maximal effect; on the % scale 0 is the no-effect control and ±100 the full control effect; nearly all actives have a fitted effect of over 40% in size
Target sequence (Q9NUW8 whole entry, looked up): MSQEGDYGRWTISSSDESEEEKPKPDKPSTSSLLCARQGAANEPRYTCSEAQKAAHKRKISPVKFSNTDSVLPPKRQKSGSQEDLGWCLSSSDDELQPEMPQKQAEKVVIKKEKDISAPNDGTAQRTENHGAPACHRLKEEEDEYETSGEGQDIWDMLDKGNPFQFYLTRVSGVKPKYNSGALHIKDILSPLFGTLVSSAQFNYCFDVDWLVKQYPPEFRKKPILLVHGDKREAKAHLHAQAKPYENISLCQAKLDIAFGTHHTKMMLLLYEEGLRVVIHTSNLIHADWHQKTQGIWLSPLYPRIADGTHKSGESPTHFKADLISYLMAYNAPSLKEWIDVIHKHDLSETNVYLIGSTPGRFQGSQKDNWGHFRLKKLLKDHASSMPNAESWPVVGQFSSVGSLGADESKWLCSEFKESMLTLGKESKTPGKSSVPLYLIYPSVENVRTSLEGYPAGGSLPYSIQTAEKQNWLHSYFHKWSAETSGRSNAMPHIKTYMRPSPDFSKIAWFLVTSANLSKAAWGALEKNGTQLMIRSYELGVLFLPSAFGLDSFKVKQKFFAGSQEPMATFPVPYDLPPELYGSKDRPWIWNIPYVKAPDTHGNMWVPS
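Signal: AlphaScreen proximity between streptavidin donor and anti-FITC acceptor beads on intact substrate. Reaction: Tdp1 1 nM, substrate 15 nM final, 5 min RT after 15 min compound preincubation.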
TDP1 cell CPT – DT40-hTDP1 cell growth loss with CPT; chicken DT40 Tdp1-/-;hTDP1 cells + 20 nM CPT, ATP luminescence, 48 h; Potency, µM (top dose mostly 46.2 µM), for the others: at the top dose activity change, negative = growth inhibition, actives largely listed as inhibitors; 12% of 420,000 active; AID 686979; further: potency means the concentration at half of the fitted maximal effect; on the % scale 0 is the no-effect control and ±100 the full control effect; nearly all actives have a fitted effect of over 55% in size
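Chicken DT40 Tdp1-/- cells stably complemented with human TDP1 were seeded at 400 cells/well in medium containing 20 nM camptothecin, exposed to pin-transferred compounds, and grown at 37 °C for at least 48 hr. Viability was read as ATP luminescence.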
* = called active by the depositor; ? = inconclusive; . = no result shown; [ ] = remark or other dose. Unless noted, the call rests on the fitted dose curve; in most records, active means well fitted curve in the direction sought with a large enough effect; inconclusive means small, poorly fitted or top-dose-only effect, or another doubt; inactive means no such curve, though single readings can be large; an effect the other way counts as inactive or inconclusive.

SMILES | TDP1 cell noCPT | HepG2 tox | IL-1B inflam inh | TGFb inhibitor | TDP1 inh | TDP1 cell CPT
Fc1ccc(-c2nc3ccc(Br)cn3c2Cc2ccccc2C(F)(F)F)cc1 | ? | -31.6% | -9.7 | ? | . | ?
N#CN(Cc1ccccc1)Cc1ccccc1 | -12.3% | -13.4% | -63.9* | -0.7% | 5.1% | -21.8%
COc1ccc(NC(=O)CC2C(=O)N(c3cccc(OC)c3)C(=O)N2C2CCCCC2)cc1 (stereo not given) | -3.6% | -10.2% | -8.1 | -4.3% | 5.7% | -15.4%
COc1ccc(C(=O)NC(=S)Nc2ccc(CN3CCOCC3)cc2)cc1Br | 10.3µM* | -54.3% | -1.5 | 11.2µM* | 10.3% | ?
Cc1ccc(C(=O)Nc2nc3ccc(S(=O)(=O)N4CCCC4)cc3s2)cc1 | -12.0% | 5.5% | . | 3.2% | 2.7% | -2.3%
O=C(CNS(=O)(=O)c1ccc(Br)s1)N1CCN(c2ccc(F)cc2)CC1 | 23.1µM* | -20.2% | -1.2 | ? | -7.6% | ?
CCCc1nc2ccc(Cl)cn2c1Cc1cccc(Cl)c1 | 8.2µM* | -10.9% | -2.9 | -5.5% | . | 10.3µM*
Cc1cc(=O)n2nc(N3CCC(C(=O)NCc4cccnc4)CC3)sc2n1 | 5.8% | 10.4% | -4.0 | 3.6% | 2.2% | 4.6%
Brc1cccc(CNc2nc3ccccc3n2CCN2CCOCC2)c1 | 11.6µM* | -29.0% | -12.3 | -23.9% | 6.0% | ?
NC(=O)c1nnn(Cc2cc(Cl)c(C(=O)c3ccc(Cl)cc3)c(Cl)c2)c1N | 16.4µM* | . | -0.3 | . | . | 4.61µM*
Cc1[nH]c2ccccc2c1C1=NNC(=Nc2ccc(F)cc2)SC1 | ? | -35.2% | -66.2* | ? | 5.3% | ?
CC(=O)N1CCC(C(=O)N2c3ccccc3N=C(c3ccc(C(F)(F)F)cc3)C2C(=O)NC(C)C)CC1 (stereo not given) | -21.8% | . | 0.3 | . | . | -7.3%
CCOc1ccc(-n2c(SC(C)C(=O)OC)nc3c([nH]c4ccccc43)c2=O)cc1 (stereo not given) | ? | -21.5% | . | -1.5% | 5.5% | ?
COc1cc(O)c(C(CCN2CCN(c3ccccc3)CC2)c2ccc3c(c2)OCO3)c(OC)c1 (stereo not given) | 16.4µM* | -12.4% | ? | ? | 23.2% | 23.1µM*
CC(O)CNCCCOc1cccc(C(F)(F)F)c1 (stereo not given) | 9.0% | -16.7% | 1.1 | 4.7% | 8.1% | 2.3%
O=C(NCCCN1CCCCC1)c1ccc2c(c1)sc1nc(-c3ccc(F)cc3)cn12 | 2.31µM* | -51.0% | . | ? | 3.9% | 4.11µM*
Cn1c(N)c(C(=O)CSc2nn(-c3ccccc3)c(=S)s2)c(=O)n(C)c1=O | 16.4µM* | -9.8% | 69.8 | ? | -11.0% | ?
C=CCn1c(SCC(=O)c2cc(C)n(C(C)COC)c2C)nc2sc(C)c(C)c2c1=O (stereo not given) | 18.4µM* | 9.8% | -1.5 | ? | 8.7% | ?
COc1ccc(C(=O)N(Cc2ccccc2)Cc2cccs2)c(O)c1 | . | . | . | . | -5.8% | .
COc1ccc(-n2ncc3c2CC(C)(C)CC3NC(=O)CCN2CCCCC2=O)cc1 (stereo not given) | -12.4% | -3.8% | 15.6 | -10.2% | -2.8% | -23.8%
COc1ccc(CCNC(=O)CCCn2c(=O)c3cccn3c3cccnc32)cc1OC | ? | -1.8% | . | -3.1% | 5.1% | ?
NC(=O)C1CCCN(C(=O)c2ccc3nc(Cc4cccc(Cl)c4)oc3c2)C1 (stereo not given) | 6.3% | 13.0% | 0.0 | 15.9% | 2.0% | -1.5%
Brc1ccc(CNc2ccc3ncccc3c2)cc1 | 11.6µM* | -31.9% | -12.9 | ? | . | 20.6µM*
O=C1C=CC(=Nc2ccc3c(c2)Cc2cc(F)ccc2-3)O1 | 7.31µM* | 0.6% | -12.3 | -3.2% | . | 5.17µM*
CC[N+]1=C(C)C(C)(C)c2cc(C)ccc21 | 1.64µM* | -32.3% | 0.0 | ? | 8.0% | 8.2µM*
